Source: PubChem BioAssay AID504616 (Sanford-Burnham Center for Chemical Genomics, 2011)
The list shows a part of the results. A number with no mark means an inactive call.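 How the source made its calls: active means mean activity change at or below -40% when tested at 20 µM; inactive means the rest.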

Assay: Rh110 fluorescence interference by putative Apaf-1 activators, confirmation, artefact control for Apaf-1 activator project, biochemical, 20 µM (AID 504616)
Conditions: quenched caspase reaction, Ex480/Em540, at 20 µM

| SMILES | fluorescence interference (activity change) |
| --- | --- |
| O=C(CSc1ccc(-c2ccc(-n3cccn3)cc2)nn1)Nc1ccc([N+](=O)[O-])cc1 | 2.63% |
| Clc1cccc(-c2nc3nc4ccccc4nc3n2Cc2ccco2)c1 | 6.33% |
| O=C(Nc1ccccc1F)c1ccccc1-c1ccccc1 | 6.9% |
| COC(=O)C(C)N(C#N)c1nc(C)nc(C)n1 (configuration not stated) | 3.06% |
| Cc1cc(NC(=O)c2cccc(N3C(=O)CCC3=O)c2)no1 | 0.61% |
| COc1cccc(C(=O)Nc2ccc(N3CCCC3)cc2)c1 | 2.88% |
| O=C(Nc1cccc(C(F)(F)F)c1)c1cnccn1 | 0.73% |
| C=CC1=C(C(=O)O)N2C(=O)[C@@H](NC(=O)/C(=N/OCC(=O)O)c3csc(N)n3)[C@H]2SC1 | 3.12% |
| C=C(C)C(=O)Nc1cccc(C2=NOC3(C2)C[C@H](C(N)=O)N(C(=O)C(c2ccccc2)c2ccccc2)C3)c1 (some centres not stated) | 7% |
| CC(=O)CCC(=O)c1ccc2ccccc2c1 | 15% |
| Nc1cc(C(F)(F)F)ccc1N1CCOCC1 | -1.22% |
| COc1ccc(C2c3ccc(O)cc3Oc3ncn(CCCO)c(=N)c32)cc1OC (configuration not stated) | -0.45% |
| Brc1ccc(/C=N/N2CCN(C3c4ccccc4-c4ccccc43)CC2)s1 | -2.39% |
| COc1cc(C(=O)NCc2nnc(SCC(=O)Nc3nc4ccc(C)cc4s3)o2)cc(OC)c1OC | -5.21% |
| O=C(CCc1ccccc1)NNC(=O)c1ccc(Br)cc1 | -7.61% |
| CC(=O)NC(=S)NNC(=O)c1ccc(Br)cc1 | -5.11% |
| O=c1[nH]c2c(c(=O)n1Cc1ccccc1)CCC2 | 13.7% |
| COc1cc(C2C(C#N)=C(N)Oc3n[nH]c(-c4ccccn4)c32)cc(OC)c1OC (configuration not stated) | 14.4% |
| CC(C)OCCCNC(=S)N1CCC(C(=O)c2ccc3c(c2)OCCO3)CC1 | 3.57% |
| CC1COc2ccccc2N1C(=O)c1cccnc1Cl (configuration not stated) | 0.54% |
| COc1ccccc1OCC(=O)Nc1c2c(nn1-c1ccc(F)cc1)CS(=O)(=O)C2 | 9.44% |
| Cc1nn(CC(=O)Nc2ccc(C#N)cc2)c(C)c1[N+](=O)[O-] | -2.47% |
